Granule exo inh: LAMP-1 surface exposure blockers, TALL-104 cells – cell-based, flow cytometry, MLPCN library, primary screen. TALL-104 LAMP-1 surface exposure; cells stimulated with thapsigargin and PMA. inhibition, % at 10 µM. 0.66% of 360,000 active;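 active = inhibition above about 55%, limit read from the data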
rCAG binder: binders of r(CAG) RNA repeats, primary screen, biochemical, fluorescence; 1.3% of 370,000 active; AID 651821, 2012; r(CAG) RNA repeat, TO-PRO-1 dye displacement fluorescence; inhibition, % at 3 µM;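 active = inhibition above the plate cutoff, the mean of all test compounds on that plate plus 3 SD, cut at about 35% in these data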;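 also: 0% = DMSO alone and 100% = 100 µM mitoxantrone as full dye displacement; higher means more dye released from RNA so lower well fluorescence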
ABCB6 inh MLPCN: ABCB6 transporter inhibitors, primary screen, K562-ABCB6 cells, flow cytometry, MLPCN library | 0.19% of 360,000 active | fluorescence ratio to DMSO, % at 10 µM | ATP-binding cassette sub-family B member 6 (Homo sapiens), Q9NP58 | AID 602162, 2011 | K562-ABCB6 porphyrin accumulation, 1 h; active compounds read low;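 active = fluorescence ratio to DMSO below 75%, the collection mean minus 3 SD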;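 also: signal is porphyrin accumulated inside mitochondria; 100% equals median channel fluorescence of DMSO control wells; lower ratio means ABCB6 inhibition with less porphyrin fluorescence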
Target sequence (Q9NP58 whole entry, looked up): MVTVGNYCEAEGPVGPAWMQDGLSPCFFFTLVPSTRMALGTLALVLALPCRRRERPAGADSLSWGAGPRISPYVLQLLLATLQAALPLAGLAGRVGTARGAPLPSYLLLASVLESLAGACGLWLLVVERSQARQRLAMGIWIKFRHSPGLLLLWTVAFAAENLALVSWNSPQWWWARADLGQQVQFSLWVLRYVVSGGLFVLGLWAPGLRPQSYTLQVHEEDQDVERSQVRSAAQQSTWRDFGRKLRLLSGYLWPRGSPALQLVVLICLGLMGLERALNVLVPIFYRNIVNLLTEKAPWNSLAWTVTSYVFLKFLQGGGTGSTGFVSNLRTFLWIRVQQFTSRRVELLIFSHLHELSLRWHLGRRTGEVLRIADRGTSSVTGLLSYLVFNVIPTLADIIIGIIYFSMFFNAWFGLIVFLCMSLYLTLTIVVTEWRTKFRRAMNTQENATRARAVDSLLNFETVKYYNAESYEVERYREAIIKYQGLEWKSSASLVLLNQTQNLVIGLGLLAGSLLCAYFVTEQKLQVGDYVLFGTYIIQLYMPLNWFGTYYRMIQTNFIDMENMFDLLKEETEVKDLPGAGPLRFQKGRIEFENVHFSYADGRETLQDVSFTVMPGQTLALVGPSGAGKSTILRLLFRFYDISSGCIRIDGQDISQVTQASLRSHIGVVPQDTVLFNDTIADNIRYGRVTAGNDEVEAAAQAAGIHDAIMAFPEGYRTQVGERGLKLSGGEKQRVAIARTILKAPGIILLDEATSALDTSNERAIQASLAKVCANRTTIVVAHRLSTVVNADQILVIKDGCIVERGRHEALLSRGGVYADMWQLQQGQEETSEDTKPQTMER
PG9 binder: binders of HIV-1 gp120 antibody PG9, primary screen, biochemical, TR-FRET; inhibition, % at 6.7 µM; 0.43% of 360,000 active; HIV-1 gp120 / PG9 antibody interaction; TR-FRET gp120-PG9 antibody binding; in the data active = inhibition above about 8.5%
PG9 binder conf: binders of anti-gp120 antibody PG9, confirmation, biochemical, TR-FRET | shares compounds with PG9 binder | inhibition, % at 6.7 µM | TR-FRET PG9 antibody binding | 90% of 1,500 active; in the data active = inhibition above about 9%
PGV04 Ab binding: binders of control antibody PGV04, counter-screen for PG9 antibody binder project, biochemical, TR-FRET, distinct HIV envelope site | shares compounds with PG9 binder | TR-FRET PGV04 antibody-gp120 binding | inhibition, % at 6.7 µM | 95% of 1,500 active; in the data active = inhibition above about 9.5%
PG9 binder DR: small-molecule binders of antibody PG9, dose response, biochemical, TR-FRET, HIV-1 gp120 antibody; shares compounds with PG9 binder; TR-FRET PG9 antibody-gp120 binding inhibition; IC50, µM; 95 tested, under 10 active; AID 651848, 2012; in the data active = IC50 below about 10 µM
PGV04 binding DR: binders of control antibody PGV04, dose response, counter-screen for PG9 antibody binder project, biochemical, TR-FRET, distinct HIV envelope site; shares compounds with PG9 binder; TR-FRET binding to control antibody PGV04; IC50, µM; 20% of 95 active
PG126 DR counter: binders of control antibody PG126, dose response, counter-screen for PG9 antibody binder project, biochemical, TR-FRET, distinct HIV envelope site | 20% of 95 active | IC50, µM | TR-FRET binding to antibody PG126, counterscreen | shares compounds with PG9 binder
Numbers without * were called inactive; i = inactive; x = no result given. Compounds with a hit are over-represented: about 2.5% of the library has one in this group of screens. Rule as the data show it, unless noted: active = IC50 below about 9 µM; inactive = the rest.

SMILES	Granule exo inh	rCAG binder	ABCB6 inh MLPCN	PG9 binder	PG9 binder conf	PGV04 Ab binding	others
CC(=O)Nc1ccc(S(=O)(=O)Nc2nc3ccccc3nc2Cl)cc1	-0.1	5.1	97.0	16.6*	25.3*	31.7*
COc1cc2c(cc1OC)C(c1c(Cl)cccc1Cl)=NCC2	0.2	1.0	94.0	0.6	x	x
CCOC(=O)C1CCCN(C(=O)c2ccc3oc(Cc4ccccc4)nc3c2)C1 (configuration not stated)	-4.8	-4.9	98.0	12.0*	4.7	6.9
COc1cc2[nH]c(=S)n(NC(=O)c3ccccc3)c(=O)c2cc1OC	3.9	5.3	99.0	15.8*	17.9*	15.8*	PG9 binder DR=>67;PGV04 binding DR=i;PG126 DR counter=i
O=C(CSc1nnc(SCc2cccc3ccccc23)s1)Nc1ccccc1-c1ccccc1	x	6.4	x	x	x	x
CCOC(=O)c1c(C)[nH]c(C(=O)CSc2nccc(C)n2)c1C	0.2	-1.2	102.0	21.9*	24.0*	40.8*
CCOc1cccc2cc(C(=O)NCc3ccc(OC)cc3)c(=N)oc12	-0.4	-4.6	91.0	13.4*	5.5	6.3
COc1ccc2c(COC(=O)c3n[nH]c4ccccc34)cc(=O)oc2c1	-2.2	12.2	92.0	61.8*	52.9*	57.5*
COc1ccccc1N1CCN(CCCNC(=O)C2CCCN(c3ncnc4c3nc3n4CCCCC3)C2)CC1 (configuration not stated)	-0.3	-9.2	107.0	-2.8	x	x
N/C(COc1cc(Cl)cc(Cl)c1)=N\O	-2.6	-3.3	97.0	0.2	x	x
Cc1nc2ccc(Br)cc2c(-c2ccccc2)c1C(=O)O	-2.6	3.8	98.0	55.5*	64.6*	76.6*
O=C(Nc1cccnc1)c1cc(-c2ccc3c(c2)OCO3)on1	5.4	1.7	99.0	12.1*	10.2*	22.1*
Cc1ccc(C(C)(C)C)cc1S(=O)(=O)Nc1nc2ccccc2nc1Cl	23.0	63.0*	96.0	13.3*	21.5*	24.6*
Cn1c(SCC(=O)N2CCc3ccccc32)nnc1-c1ccc(S(=O)(=O)N2CCCC2)cc1	7.1	4.3	101.0	9.5*	17.4*	25.4*
COc1ccc(-c2c(C)sc(NC(=O)c3ccnn3C)c2C#N)cc1	9.9	6.5	96.0	51.7*	59.6*	60.8*
O=C(CSc1nnc(-c2ccc(F)cc2)o1)Nc1ccc(S(=O)(=O)N2CCCC2)cc1	12.0	10.8	99.0	-3.1	x	x
Cc1cc(C)cc(NC(=O)CCc2nc3sc4c(c3c(=O)[nH]2)CCCC4)c1	-1.8	10.6	97.0	10.9*	16.8*	23.2*
COc1cc(F)cc(-c2ccc3c(c2)c(-c2cccs2)c(-c2cc(OC)cc(OC)c2)n3C)c1	-4.6	10.0	97.0	-2.7	x	x
CCN(C(=O)c1cc2c(=O)[nH]c3ccc(C)cc3c2s1)c1ccc(F)cc1	0.2	3.9	101.0	15.3*	14.0*	23.9*
O=c1c2ccc(Cl)cc2[nH]c(=S)n1Cc1cccnc1	2.7	-6.4	100.0	14.1*	11.9*	13.9*
O=C(COc1ccccc1)Nc1nc2cc3c(cc2s1)OCO3	4.0	4.7	99.0	20.6*	33.2*	46.2*
COC(=O)c1cc(Br)c(=O)n(-c2cccc(F)c2)c1	-0.1	1.6	85.0	11.4*	19.2*	23.3*
Cc1cc(NS(=O)(=O)c2ccc(NC(=O)Cc3ccc(Cl)c(F)c3)cc2)no1	x	21.7	x	x	x	x
O=C(COC(=O)c1ccccc1-n1cnnn1)c1ccc(Br)cc1	0.1	3.0	94.0	10.3*	10.7*	16.2*
O=C(Nc1ncccn1)c1ccc(Cl)c([N+](=O)[O-])c1	-4.0	1.5	94.0	-2.0	x	x
SMILES	Granule exo inh	rCAG binder	ABCB6 inh MLPCN	PG9 binder	PG9 binder conf	PGV04 Ab binding	others
CON(c1nc(Cl)nc(N(C)C)n1)S(=O)(=O)c1ccc(C)cc1	7.4	-1.3	94.0	10.3*	6.0	8.2
Cc1c(Cl)c(=O)n2c(=O)c(Cl)c(C)n12	-2.5	-4.8	96.0	0.2	x	x
C#CCn1c(=NC(=O)c2ccc(Br)s2)sc2cccc(OC)c21	-1.0	3.0	137.0	10.8*	15.1*	25.9*
CCOC(=O)c1sc2nc3c(SCCC#N)cc(C(=O)c4cc(F)ccc4O)cn3c(=O)c2c1C	-0.9	9.1	102.0	0.3	x	x
COc1ccc(S(=O)(=O)NNC(=O)c2cc3c4ccccc4n(C)c3s2)cc1	7.5	9.7	98.0	17.8*	18.9*	30.6*
O=C(CN1C(=O)c2ccccc2S1(=O)=O)Nc1cccc(S(=O)(=O)N2CCCCC2)c1	1.3	11.1	89.0	-0.6	x	x
CC(C)c1ccc(N(CC(=O)NCc2ccc(F)cc2)C(=O)c2snc(C(N)=O)c2N)cc1	9.9	4.0	91.0	11.5*	17.8*	22.8*
COCCn1c(SCC(=O)NC(C)c2ccc(F)cc2)nc2ccccc21 (configuration not stated)	-15.5	-2.8	96.0	1.0	x	x
CC(=O)Nc1ccc(-c2ccnc3c2CC(C)(C(=O)Nc2ccc(Cl)cc2)O3)cc1 (configuration not stated)	-1.2	2.2	98.0	1.5	x	x
COc1ccc(NC(=O)CN2CCCCC2)cc1S(=O)(=O)N1CCCCC1	0.6	2.8	97.0	-0.6	x	x
COc1ccc(OC)c(NC(=O)COC(=O)C2CCCCC2)c1	-4.0	2.8	102.0	-1.8	x	x
O=[N+]([O-])c1cccc2ccc(/C=C/c3ccc(Cl)cc3)nc12	-2.9	12.7	92.0	-1.8	x	x
C=CCn1c(=NC(=O)c2cccs2)sc2cccc(OC)c21	38.9	13.5	96.0	-0.3	x	x
CC(=O)c1ccc(N2CCN(S(=O)(=O)c3ccc4c(c3)NC(=O)CO4)CC2)cc1	-0.1	0.7	101.0	22.1*	28.4*	39.0*
C=CCn1c(SCC(=O)N(C)CC(=O)Nc2ccc(C)cc2)nnc1-c1ccncc1	2.1	1.3	100.0	-1.9	x	x
